Compound activity as filed in PubChem BioAssay.
Sfp PPTase inh – qHTS Assay for Inhibitors of Bacillus subtilis Sfp phosphopantetheinyl transferase (PPTase); AID 1490, 2009; Biochemical Sfp PPTase activity, qHTS; 4'-phosphopantetheinyl transferase ffp (Bacillus subtilis), Q9F4F7; 310,000 tested, 3.5% active; Potency, µM, for the others: largest response in the series, negative = inhibition, hits mostly inhibitors;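 note: the enzyme is Sfp with the accession as filed and its product quenches rhodamine fluorescence; potency is the fitted concentration of half-maximal effect; 0% = enzyme reaction without inhibitor and -100% = no enzyme wells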
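After 15 min at room temperature with compound, 15 nM Sfp received 5 uM rhodamine-CoA plus 12.5 uM BHQ-2-ybbR (50 mM Hepes pH 7.6, 10 mM MgCl2). Rate came from the fluorescence difference over 30 min, ex 525/em 598 nm.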
Tau fibril ThT – qHTS for Inhibitors of Tau Fibril Formation, Thioflavin T Binding; Microtubule-associated protein tau (Homo sapiens), P10636; 270,000 tested, 2.1% active; recombinant tau K18 P301L, heparin-induced fibrillization, ThT fluorescence; Potency, µM (highest dose often 57.4 µM), inactives show top-dose activity, negative = inhibition, actives largely listed as inhibitors; note: potency is the fitted concentration of half-maximal effect; nearly all actives have a fitted effect of over 55% in size
Target sequence (P10636 561-689 P618L limits assumed): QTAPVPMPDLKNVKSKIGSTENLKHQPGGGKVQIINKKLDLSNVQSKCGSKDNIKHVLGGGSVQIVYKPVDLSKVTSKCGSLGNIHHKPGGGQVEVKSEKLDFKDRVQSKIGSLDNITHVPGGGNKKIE
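K18 P301L tau (15 uM + 0.24 uM Alexa 594-tagged), heparin 20 uM, NaOAc pH 7, 6 h 37 C; ThT 30 uM, 1 h RT, ex 450/em 510 nm.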
Tau fluor cs – Counterscreen qHTS for Inhibitors of Tau Fibril Formation, Fluorescence Polarization; tau K18 P301L Alexa594 fluorescence, heparin fibrillization; Potency, µM (highest dose often 57.7 µM), for the others: top-dose activity change, negative = decrease; 280,000 tested, 0.93% active; note: potency is the fitted concentration of half-maximal effect; nearly all actives have a fitted effect of over 55% in size
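Human tau K18 P301L (15 uM unlabeled, 0.24 uM Alexa 594-labeled) in 100 mM sodium acetate pH 7 with 20 uM heparin, 6 hr at 37 C. ThT 30 uM added, 1 hr ambient; Alexa 594 FP and total fluorescence read at 555/632 nm.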
Tau FP inhib – qHTS for Inhibitors of Tau Fibril Formation, Fluorescence Polarization; Microtubule-associated protein tau (Homo sapiens), P10636; K18 P301L tau heparin fibrillization, Alexa594 FP, 6 h; Potency, µM (top dose mostly 57.7 µM), without a hit: at the top dose activity, negative = inhibition, actives largely listed as inhibitors; 280,000 tested, 0.39% active; note: potency is the fitted concentration of half-maximal effect; nearly all actives have a fitted effect of over 55% in size
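Heparin (20 uM) drove fibril formation of recombinant tau K18 P301L, 15 uM unlabeled with 0.24 uM Alexa 594 label, for 6 hr at 37 C in 100 mM sodium acetate pH 7. Fluorescence polarization (555/632 nm) read 1 hr after 30 uM ThT.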
FBPA coupling cs – qHTS Assay for Inhibitors of Fructose-1,6-bisphosphate Aldolase from Giardia Lamblia: Coupling assay counterscreen; coupling enzyme system counterscreen, AmpLite Red fluorescence; activity change, negative = inhibition, % at 58.2 µM, hits read low; 290,000 tested, 0.67% active; AID 2472, 2010; in the data active = activity change below about -30%
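Counterscreen of the coupled detection system alone, without aldolase: glyceraldehyde-3-phosphate coupling enzymes plus AmpLite Red readout. Compounds at 57.5 uM final, 10 min RT preincubation, 20 min RT reaction, fluorescence 525/598 nm.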
Numbers without * were called inactive; u = inconclusive; x = not tested or not shown; [ ] = dose if it differs, or a comment. Compounds with a hit are over-represented: about 5.2% of the library has one in this group of screens. Unless noted, calls come from the whole dose curve; as a rule, active = well fitted curve in the direction sought with a large enough effect; inconclusive = small, poorly fitted or top-dose-only effect, or another doubt; inactive = no such curve, though single readings can be large; an effect the other way counts as inactive or inconclusive. Unless noted, % is set by controls: 0 for no effect and ±100 for the full control effect.

SMILES	Sfp PPTase inh	Tau fibril ThT	Tau fluor cs	Tau FP inhib	FBPA coupling cs
CCCCN(C(=O)CSc1nnc(-c2ccco2)o1)c1c(N)n(Cc2ccccc2)c(=O)[nH]c1=O	u	-3%	-6%	-3%	3
Cc1[nH]c2ccccc2c1CN1CCN(c2ccccn2)CC1	16%	u	u	9%	1
C/C(=C\c1ccco1)C1C(C#N)=C(N)OC2=C1C(=O)CC(C)(C)C2 (stereo not drawn)	20µM*	-11%	-3%	-5%	-1
CCCCCSc1nnc2c(n1)[nH]c1c(C)cccc12	x	-10%	0%	-7%	x
COC(=O)N/N=C/c1cc(N=Nc2ccccc2)ccc1O	7%	1.1µM*	u	2%	-3
FC(F)(F)c1ccccc1-c1ccc2ncnc(NCc3cccs3)c2c1	11%	x	x	x	3
CCN(CC)CCOC(=O)c1ccc(N/C=C(/C#N)c2nc(-c3ccc4c(c3)OCO4)cs2)cc1	20µM*	u	u	-12%	0
CN1CCN(CCC(=O)Nc2ccc(Cl)cc2)CC1	x	-14%	-16%	-1%	x
Cc1cccc(/C=N/n2c(COc3ccccc3)n[nH]c2=S)c1	56µM*	x	x	x	0
COc1cccc(CN2CCN(Cc3cc(OC)c(OC)cc3OC)CC2)c1	56µM*	x	x	x	1
CN(C)Cc1ccccc1-c1cc(NCc2ccccc2)ncn1	16%	x	x	x	2
O=[N+]([O-])c1ccccc1/C=C/C=N/n1c(-c2cc(-c3ccccc3)n[nH]2)n[nH]c1=S	18µM*	-17%	u	1%	5
CN1/C(=C\C=C2/SC(=S)N(CC(=O)O)C2=O)C(C)(C)c2ccccc21	22µM*	4µM*	u	-11%	-13
COc1ccccc1NC(=O)c1ccccc1NC(=O)c1cc(Cl)ccc1NC(=O)c1ccco1	16µM*	7%	-29%	u	3
O=C(Nc1cccc(C(F)(F)F)c1)c1cccnc1N1CCN(c2ccccc2)CC1	22µM*	-20%	u	9%	-22
Cc1nnc2sc(SCc3ccc(Br)cc3)nn2c1=O	13%	-11%	-9%	-5%	4
Cc1ccccc1OCCCN1C(=O)C(=O)c2cccc(C)c21	-25%	22µM*	-21%	-15%	-14
COc1ccc(CNC(=S)Nc2ccc(OC)cc2)cc1	12%	1%	-3%	2%	3
COc1ccc(CNC(=O)c2cc3sccc3n2Cc2ccc(C)cc2)cc1	x	-5%	-25%	-14%	x
COc1ccc(C(=O)Nc2ccc(N3CCCC3)cc2)cc1	79µM*	7.9µM*	16µM*[quencher]	7%	0
C=CCNC(=O)c1ccc(-c2cccc([N+](=O)[O-])c2)o1	18%	u	-12%	8%	1
COc1ccc(C2=NN(C(=O)CSc3nnc(-c4ccccc4F)o3)C(c3ccco3)C2)cc1 (stereo not drawn)	-12%	-19%	-26%	-1%	1
Cc1c(NC(=S)N/N=C/c2ccc(N(C)C)cc2)c(=O)n(-c2ccccc2)n1C	2%	-13%	6%	-5%	3
NC(=S)NNc1cccc2cccnc12	3.2µM*	3.5µM*	u	7.9µM*	-36*
CCOC(=O)Cc1ccc(NC(=O)N(Cc2ccc(CC)cc2)Cc2cn[nH]c2-c2ccc(OC)cc2)cc1	x	u	-19%	7%	x
SMILES	Sfp PPTase inh	Tau fibril ThT	Tau fluor cs	Tau FP inhib	FBPA coupling cs
CCCCCCCn1c2c(c(=N)c3ccccc31)CCC2	50µM*	-7%	-2%	13%	12
COc1ccc(NC(=O)CN2C(=O)COc3ccc(S(=O)(=O)Nc4ccccc4)cc32)cc1	x	4%	u	-4%	x
O=C(NCC12CC3CC(CC(C3)C1)C2)c1cc2nc(-c3ccc(F)cc3)cc(C(F)(F)F)n2n1	x	-13%	-15%	-4%	x
COc1cccc(-c2ccnc3c(-c4ccccc4)c(C)nn23)c1	x	u	u	-13%	x
CCN(CC)C(=O)c1sc2c(c1C)c(=O)n(-c1ccc(OC)cc1OC)c(=O)n2CC(=O)Nc1ccccc1	x	-12%	-18%	-2%	x
CCSC[C@H](NC(=O)[C@H](C)N)C(=O)N[C@@H](CC(=O)O)C(=O)N[C@H](C(=O)N[C@@H](C)C(=O)N[C@H](C(=O)N[C@@H](CSCC)C(=O)N[C@H](C(=O)N[C@H](C(=O)N[C@@H](Cc1cnc[nH]1)C(=O)N[C@@H](CCCNC(=N)N)C(=O)N[C@@H](CC(C)C)C(=O)N[C@@H](C)C(=O)NCC(=O)N[C@@H](CC(C)C)C(=O)N[C@@H](CC(C)C)C(=O)N[C@@H](CO)C(=O)N[C@@H](CCCNC(=N)N)C(=O)N[C@@H](CO)C(=O)NCC(=O)NCC(=O)N[C@H](C(=O)N[C@H](C(=O)N[C@@H](CCCCN)C(=O)N[C@@H](CC(N)=O)C(=O)N[C@@H](CC(N)=O)C(=O)N[C@@H](Cc1ccccc1)C(=O)N[C@H](C(=O)N1CCC[C@H]1C(=O)N[C@H](C(=O)N[C@@H](CC(N)=O)C(=O)N[C@H](C(=O)NCC(=O)N[C@@H](CO)C(=O)N[C@@H](CCCCN)C(=O)N[C@@H](C)C(=O)N[C@@H](Cc1ccccc1)C(N)=O)C(C)C)[C@@H](C)O)C(C)C)C(C)C)C(C)C)[C@@H](C)O)C(C)C)[C@@H](C)O)[C@@H](C)O	7%	x	x	x	-13
